Tau fluor counter – Counterscreen qHTS for Inhibitors of Tau Fibril Formation, Fluorescence Polarization | tau K18 P301L Alexa594 fluorescence, heparin fibrillization | Potency, µM (titrated, usually from 57.7 µM), without a hit: top-dose activity change, negative = decrease | 280,000 compounds, 0.93% hits | AID 1463, 2008; also: potency is read from the fitted curve at half-maximal effect; nearly all actives have a fitted effect of over 55% in size
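Human K18 P301L tau (15 uM unlabeled plus 0.24 uM Alexa 594-labeled, final) in 100 mM sodium acetate pH 7 was mixed with compound and 20 uM heparin and incubated 6 hr at 37 C.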
JMJD2E inh – qHTS Assay for Inhibitors of Human Jumonji Domain Containing 2E (JMJD2E); Lysine-specific demethylase 4E (Homo sapiens), B2RXH2; JMJD2E catalytic domain, FDH-coupled NADH fluorescence (FDH is formaldehyde dehydrogenase); Potency, µM (titrated, usually from 57.1 µM), for inactives: top-dose activity change, negative = inhibition, usual class: inhibitors; 230,000 compounds, 1.6% hits; AID 2147, 2009; active = well fitted inhibition curve with a large enough effect, not every such curve was filed as active; inconclusive = small, poorly fitted or top-dose-only effect, or another doubt; inactive = no such curve, though single readings can be large or run the other way;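 also: potency is read from the fitted curve at half-maximal effect; 0% = wells with enzyme and -100% = buffer wells without enzyme; nearly all actives have a fitted effect of over 50% in size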
Target sequence (B2RXH2 1-337 limits assumed): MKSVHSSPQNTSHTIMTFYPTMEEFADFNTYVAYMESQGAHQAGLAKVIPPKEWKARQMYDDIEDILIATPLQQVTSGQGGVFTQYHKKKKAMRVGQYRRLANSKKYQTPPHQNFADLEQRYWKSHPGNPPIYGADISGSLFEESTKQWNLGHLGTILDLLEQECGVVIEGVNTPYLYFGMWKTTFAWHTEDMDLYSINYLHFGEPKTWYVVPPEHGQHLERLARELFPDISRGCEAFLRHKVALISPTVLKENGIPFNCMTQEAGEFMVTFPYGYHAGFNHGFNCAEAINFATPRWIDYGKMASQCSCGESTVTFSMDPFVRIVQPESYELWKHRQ
Sfp inh – qHTS Assay for Inhibitors of Bacillus subtilis Sfp phosphopantetheinyl transferase (PPTase) | 4'-phosphopantetheinyl transferase ffp (Bacillus subtilis), Q9F4F7 | Biochemical Sfp PPTase activity, qHTS | Potency, µM, for the others: largest response in the series, negative = inhibition, hits mostly inhibitors | 310,000 compounds, 3.5% hits | AID 1490, 2009;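 also: the enzyme is Sfp with the accession as filed and its product quenches rhodamine fluorescence; potency is read from the fitted curve at half-maximal effect; 0% = enzyme reaction without inhibitor and -100% = no enzyme wells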
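Sfp 15 nM + cpd, 15 min RT; start w/ rhodamine-CoA 5 uM, BHQ-2-YbbR 12.5 uM (final); 50 mM Hepes pH 7.6, 10 mM MgCl2, 0.01% NP-40, 0.01% BSA; read 525/598 nm at 0 and 30 min.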
Tau FP inhib – qHTS for Inhibitors of Tau Fibril Formation, Fluorescence Polarization | Microtubule-associated protein tau (Homo sapiens), P10636 | K18 P301L tau heparin fibrillization, Alexa594 FP, 6 h | Potency, µM (doses to about 57.7 µM), for inactives: at the highest dose activity, negative = inhibition, actives largely listed as inhibitors | 280,000 compounds, 0.39% hits; also: potency is read from the fitted curve at half-maximal effect; nearly all actives have a fitted effect of over 55% in size
Target sequence (P10636 561-689 P618L limits assumed): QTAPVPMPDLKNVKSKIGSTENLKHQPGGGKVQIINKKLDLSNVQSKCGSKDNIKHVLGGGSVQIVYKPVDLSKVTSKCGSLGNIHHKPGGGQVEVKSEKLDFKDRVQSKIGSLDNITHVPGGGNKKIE
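Quantitative HTS format: compounds meet 15 uM recombinant K18 P301L tau and Alexa 594-tau tracer in 100 mM sodium acetate pH 7; 20 uM heparin triggers fibrillization at 37 C over 6 hr; FP gives the signal.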
Tau fibril ThT – qHTS for Inhibitors of Tau Fibril Formation, Thioflavin T Binding; 270,000 compounds, 2.1% hits; Potency, µM (highest dose often 57.4 µM), for inactives: at the highest dose activity, negative = inhibition, most hits filed as inhibitors; recombinant tau K18 P301L, heparin-induced fibrillization, ThT fluorescence; AID 1460, 2008; Microtubule-associated protein tau (Homo sapiens), P10636; also: potency is read from the fitted curve at half-maximal effect; nearly all actives have a fitted effect of over 55% in size
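Using a mix of unlabeled (15 uM) and Alexa 594-labeled (0.24 uM) tau K18 P301L, heparin-triggered fibrillization over 6 hr at 37 C was scored by ThT fluorescence.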
Coupling enz – qHTS Assay for Inhibitors of Fructose-1,6-bisphosphate Aldolase from Giardia Lamblia: Coupling assay counterscreen. coupling enzyme system counterscreen, AmpLite Red fluorescence. activity change, negative = inhibition, % at 58.2 µM, hits read low. 290,000 compounds, 0.67% hits. AID 2472, 2010; in the data active = activity change below about -30%
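Final compound at 57.5 uM, incubated 10 min at RT with coupling enzyme reagent (glyceraldehyde-3-phosphate), then 20 min with substrate and AmpLite Red detection. Fluorescence read at 525/598 nm; tests interference with the coupling assay, not aldolase inhibition.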
* hit, by the source's call; [ ] = another dose, or the depositor's remark. An excerpt weighted towards active compounds, which were near 5.3% of everything screened. Unless noted, calls follow the shape of the dose curve; as a rule, active = well fitted curve in the direction sought with a large enough effect; inconclusive = small, poorly fitted or top-dose-only effect, or another doubt; inactive = no such curve, though single readings can be large; an effect the other way counts as inactive or inconclusive. Unless noted, % is scaled to controls: 0 for no effect and ±100 for the full control effect.

CCn1c(=O)c2cc(C(=O)NCc3cc(OC)ccc3OC)sc2c2ccccc21 was read as Tau fluor counter -26%, Tau FP inhib -11% and Tau fibril ThT -15%.
CCC(=O)NNc1nc2c(Cl)cccc2s1 was read as Tau fluor counter -1%, JMJD2E inh -12%, Sfp inh 6%, Tau FP inhib 0%, Tau fibril ThT -2% and Coupling enz 0.
Screening Cc1cc(C)cc(NC(=O)C2CCN(c3cc(C)nc4c(-c5ccc(Cl)cc5)c(C)nn34)CC2)c1 returned Tau fluor counter -4%, Tau FP inhib -2% and Tau fibril ThT 5%.
For Cc1cc(/C=N\NC(=O)COc2cccc3cccnc23)c(C)n1-c1ccccc1 the results were Tau fluor counter inconclusive, JMJD2E inh -2%, Sfp inh -16%, Tau FP inhib -11%, Tau fibril ThT 25µM* and Coupling enz 6.
Screening O=C(/C=C/c1ccc2c(c1)OCO2)c1ccccn1 returned Tau fluor counter -29%, JMJD2E inh inconclusive, Sfp inh 32µM*, Tau FP inhib -9%, Tau fibril ThT 14µM* and Coupling enz -16.
`NC(CS)C(=O)O` (stereo unspecified) gave Sfp inh 18µM*.
Cc1nc(NN)c2c3c(sc2n1)COC(C)(C)C3 was read as Sfp inh 56µM* and Coupling enz -3.
`CCOc1ccc(Nc2ncnc3ccc([N+](=O)[O-])cc23)cc1` gave Tau fluor counter -16%, JMJD2E inh -1%, Sfp inh -5%, Tau FP inhib 16%, Tau fibril ThT 10µM* and Coupling enz 1.
Screening O=C1C(=O)N(Cc2ccc(Cl)c(Cl)c2)c2ccccc21 returned Tau fluor counter -27%, JMJD2E inh 2%, Sfp inh 50µM*, Tau FP inhib -4%, Tau fibril ThT 14µM* and Coupling enz -1.
For CC1=NNC(=O)/C1=C\c1cn(-c2ccccc2)nc1-c1cccs1 the results were Tau fluor counter -10%, JMJD2E inh -12%, Sfp inh 32µM*, Tau FP inhib 9%, Tau fibril ThT inconclusive and Coupling enz 5.
`O=Cc1ccc2cccnc2n1` gave Tau fluor counter 9%, JMJD2E inh 1%, Sfp inh 16µM*, Tau FP inhib 4%, Tau fibril ThT -5% and Coupling enz 1.
`Cc1ccc2occ(CC(=O)N(Cc3ccccc3Cl)C3CCS(=O)(=O)C3)c2c1` (stereo unspecified) gave Tau fluor counter -9%, Tau FP inhib 9% and Tau fibril ThT -8%.
Screening Cn1c(N)c(C(=O)Nc2ccc(-c3ccccc3)cc2)sc1=S returned Tau fluor counter -14%, JMJD2E inh 6%, Sfp inh 3.2µM*, Tau FP inhib 5%, Tau fibril ThT -8% and Coupling enz 0.
Cc1noc(/C=C/c2ccco2)c1S(=O)(=O)N1CCC(C(=O)N(C)Cc2ccccc2)CC1 was read as Tau fluor counter -19%, JMJD2E inh inconclusive, Sfp inh 45µM*, Tau FP inhib -7%, Tau fibril ThT inconclusive and Coupling enz 0.
Screening O=S(=O)(NCCc1nnc2ccc(SCc3c(F)cccc3Cl)nn12)c1ccccc1 returned Tau fluor counter -6%, Tau FP inhib 2% and Tau fibril ThT -12%.
For O=C(O)c1ccc(-c2cccc([N+](=O)[O-])c2)o1 the results were Tau fluor counter 7%, JMJD2E inh -1%, Sfp inh 50µM*, Tau FP inhib 1%, Tau fibril ThT -15% and Coupling enz 7.
For S=C(Nc1ccccc1Cl)N1CCCCC1 the results were Tau fluor counter -5%, JMJD2E inh 11%, Sfp inh 12%, Tau FP inhib -2%, Tau fibril ThT -6% and Coupling enz 15.
For C[N+]1(C)CCC[C@H]1C(=O)[O-] the results were JMJD2E inh -6%[25.5 µM], Sfp inh 3% and Coupling enz 6.
O=C(NNc1cc(C(F)(F)F)ccc1Cl)c1ccc(=O)[nH]c1 was read as Sfp inh 56µM* and Coupling enz 1.
For COC(=O)c1c(C)nc(C)c(C(=O)OC)c1-c1ccccc1[N+](=O)[O-] the results were Sfp inh 10% and Coupling enz 1.
Screening O=[N+]([O-])c1ccc(NC(=S)N2CCCC2)cc1 returned Sfp inh 11% and Coupling enz 4.
`CCC(=O)N1CCc2cc(S(=O)(=O)NC(Cc3ccccc3)C(=O)NCc3cccc(OC)c3)ccc21` (stereo unspecified) gave Tau fluor counter -15%, Tau FP inhib -4% and Tau fibril ThT -8%.
For Cc1ccc(/C=N/Nc2cc(C)nc(NCc3ccccc3)n2)cc1 the results were Tau fluor counter inconclusive, JMJD2E inh -17%, Sfp inh 16µM*, Tau FP inhib inconclusive, Tau fibril ThT inconclusive and Coupling enz -8.
`COc1ccccc1NC(=O)Cn1c(=O)n(-c2cccc(C)c2)c(=O)c2c1c1cc(C)ccc1n2C` gave Tau fluor counter -11%, Tau FP inhib -1% and Tau fibril ThT -14%.
`O=C(Nc1ccc2nc(SCC(=O)N3CCCc4ccccc43)sc2c1)c1cccc(Cl)c1` gave Tau fluor counter -20%, Tau FP inhib inconclusive and Tau fibril ThT 4%.

Screens deposited in PubChem by National Center for Advancing Translational Sciences (NCATS).
